Bioassay records: PubChem BioAssay, several laboratories
ALR inh = inhibitors of human ALR sulfhydryl oxidase, primary screen, biochemical, H2O2 detection, HRP-luminol luminescence, single point | FAD-linked sulfhydryl oxidase ALR (Homo sapiens), P55789 | purified ALR, DTT oxidation | inhibition, % (concentration not given with the values) | hit rate 3.8% among 290,000 | AID 485317, 2010;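 active means mean replicate inhibition above about 79%, with every replicate also reaching it, limit read from the data; inconclusive means only one of the two criteria met; inactive means mean below limit and not every replicate reaching it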
Target sequence (P55789 whole entry, looked up): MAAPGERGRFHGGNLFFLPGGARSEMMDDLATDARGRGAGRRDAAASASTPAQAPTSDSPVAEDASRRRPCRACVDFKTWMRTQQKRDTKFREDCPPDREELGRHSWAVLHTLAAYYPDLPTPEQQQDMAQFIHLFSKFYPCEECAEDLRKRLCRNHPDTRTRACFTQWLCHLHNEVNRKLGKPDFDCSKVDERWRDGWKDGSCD
aDG glyco act = activators of alpha-DG glycosylation, primary screen, uHTS, Pro5-aDG cells, AlphaScreen. alpha-DG glycosylation AlphaScreen (IIH6); 0% Pro5, 100% B10-LARGE cell signal. activation, % at 10 µM. hit rate 0.22% among 360,000. AID 624168, 2012;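 active means activation of at least 8% versus controls, or a plate z-score of at least 8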;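 further: Pro5 are CHO cells carrying HIG-tagged alpha-DG that lacks glycosylation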
PHOSPHO1 inh = PubChem AID 1565; recombinant PHOSPHO1, absorbance phosphatase assay; inhibition, % at 13.3 µM; hit rate 1.1% among 290,000; in the data active means inhibition above about 60%
Target sequence (Q8TCT1 whole entry, looked up): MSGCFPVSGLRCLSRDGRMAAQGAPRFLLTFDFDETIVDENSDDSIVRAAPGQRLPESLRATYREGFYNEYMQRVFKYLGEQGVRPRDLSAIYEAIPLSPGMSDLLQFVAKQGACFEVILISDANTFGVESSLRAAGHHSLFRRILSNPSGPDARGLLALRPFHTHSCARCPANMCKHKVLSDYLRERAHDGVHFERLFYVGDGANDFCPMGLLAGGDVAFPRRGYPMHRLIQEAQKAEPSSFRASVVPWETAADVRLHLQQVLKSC
A3G deaminase = APOBEC3G DNA deaminase inhibitors, primary screen, biochemical, fluorescence, single-stranded DNA substrate, uHTS; DNA dC->dU-editing enzyme APOBEC-3G (Homo sapiens), Q9HC16; recombinant A3G, ssDNA deamination FAM/TAMRA fluorescence; inhibition, % at 20 µM; hit rate 0.28% among 330,000; AID 493012, 2011;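 active means inhibition of at least 40% at 20 µM, with no more than 30% in the related APOBEC3A deaminase screen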;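 further: plate controls were DMSO wells with A3G for no effect and wells lacking A3G enzyme for full effect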
rCAG RNA binder = binders of r(CAG) RNA repeats, primary screen, biochemical, fluorescence; r(CAG) RNA repeat, TO-PRO-1 dye displacement fluorescence; hit rate 1.3% among 370,000; inhibition, % at 3 µM;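 active means inhibition above the plate cutoff, the mean of all test compounds on that plate plus 3 SD, cut at about 35% in these data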;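 further: 0% = DMSO alone and 100% = 100 µM mitoxantrone as full dye displacement; higher means more dye released from RNA so lower well fluorescence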
APOBEC3A inh = APOBEC3A ssDNA deaminase inhibitors, primary screen, selectivity assay for APOBEC3G inhibitor project, biochemical, FAM/TAMRA oligo cleavage fluorescence; hit rate 0.41% among 330,000; AID 493011, 2011; recombinant A3A, FAM/TAMRA ssDNA deamination fluorescence; DNA dC->dU-editing enzyme APOBEC-3A (Homo sapiens), P31941; inhibition, % at 20 µM;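 active means at least 40% inhibition at 20 µM here, with at most 30% in a related deaminase screen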;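 further: plate controls were A3A with DMSO for no effect and wells lacking A3A enzyme for full effect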
Target sequence (P31941 whole entry, looked up): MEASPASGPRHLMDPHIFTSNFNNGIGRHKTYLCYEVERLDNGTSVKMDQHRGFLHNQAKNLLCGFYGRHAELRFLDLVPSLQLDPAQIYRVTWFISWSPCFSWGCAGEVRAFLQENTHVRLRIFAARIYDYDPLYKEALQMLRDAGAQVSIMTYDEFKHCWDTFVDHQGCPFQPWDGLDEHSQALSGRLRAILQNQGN
rCAG binder conf = small molecules binding CAG repeat RNA – biochemical, fluorescence, confirmation. inhibition, % at 3 µM. AID 652065, 2013. hit rate 70% among 4,300. r(CAG) RNA repeat, TO-PRO-1 dye displacement fluorescence. shares compounds with rCAG RNA binder;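 active means inhibition above a per-plate cutoff, the mean inhibition of sample wells plus 3 SD, cut at about 35% in these data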;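 further: loss of TO-PRO-1 fluorescence as compound displaces dye from 1x1 AA loop RNA; 0% = DMSO only wells and 100% = 100 µM mitoxantrone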
dCAG dye counter = displacement of TO-PRO-1 from CAG DNA duplex, counter-screen for rCAG RNA repeat binder project, biochemical, fluorescence, TO-PRO-1 dye, d(CAG) DNA oligo | inhibition, % at 3 µM | hit rate 94% among 4,300 | AID 652068, 2013 | shares compounds with rCAG RNA binder | d(CAG) DNA oligo TO-PRO-1 dye displacement;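 active means inhibition above its plate's cutoff, the mean test-well inhibition plus 3 SD, cut at about 4.8% in these data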;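 further: 0% = DNA dye mix with DMSO and 100% = 100 µM mitoxantrone; hits displace the dye from DNA and so lower well fluorescence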
dCAG dye DR = inhibitors of DNA CAG/GTC TO-PRO-1 complex, dose response, counter-screen for rCAG RNA repeat binder project, biochemical, fluorescence, TO-PRO-1 dye. shares compounds with rCAG RNA binder. DNA CAG/GTC duplex TO-PRO-1 dye displacement fluorescence. IC50, µM. hit rate 20% among 250; in the data active means IC50 below about 10 µM
* marks the source's active call; other numbers are inactive results; i = inactive; ? = inconclusive; . = not tested or not shown. Compounds with a hit are over-represented: about 5.4% of the library has one in this group of screens.

SMILES | ALR inh | aDG glyco act | PHOSPHO1 inh | A3G deaminase | rCAG RNA binder | APOBEC3A inh | rCAG binder conf | dCAG dye counter | others
CC(C)NS(=O)(=O)c1ccc2c3c(cccc13)CC2 | -16 | 0 | 57 | -6 | 5 | -3 | . | .
CCOC(=O)c1c(C)nc(C)c(C(=O)OCC)c1-c1ccc(OC)cc1 | -2 | 0 | 2 | -6 | -8 | 5 | . | .
CCc1ccc([C@@H]2CC=C(C(=O)O)[C@H](c3ccc(F)cc3)N2S(=O)(=O)c2ccc(C)cc2)cc1 | 4 | 0 | . | -8 | 80* | -1 | 62* | 24*
CCCSc1nc(C)c(-c2csc(C(C#N)=C3CCCC3)n2)cc1C#N | -3 | 0 | 74* | 33 | 44* | 35 | 38* | 25*
CCc1ccc(N=C2NC(=O)/C(=C/c3ccc(OCC(=O)O)c(OC)c3)S2)cc1 | . | 0 | 34 | -7 | 42* | -9 | 39* | 12*
CN1CCc2nc3ccccc3c(C(=O)OCC(=O)N(CCC#N)c3ccccc3)c2C1 | -7 | 0 | -4 | -2 | 1 | 3 | . | .
COc1ccc(NC(=O)C2Cc3c(-c4ccco4)ccnc3O2)cc1OC (configuration not stated) | . | 1 | . | . | 4 | . | . | .
COc1ccc2c(c1)c(=O)oc1cc(OC(C(=O)O)c3ccccc3)ccc12 (configuration not stated) | 4 | 0 | 33 | -1 | 52* | 4 | 41* | 10*
COC(=O)c1ccc(COc2ccc(/C=C(\C#N)c3nc4ccccc4[nH]3)cc2OC)o1 | -4 | 0 | -18 | -1 | 18 | 4 | . | .
CCOc1ccc(-n2c(SCC(=O)Nc3cccc4ccccc34)nnc2-c2cccs2)cc1 | . | . | . | . | 12 | . | . | .
O=C(Nc1cccc(C(=O)O)c1)/C(=C/c1cccc([N+](=O)[O-])c1)NC(=O)c1cccc(Br)c1 | 3 | 0 | . | -1 | 47* | -1 | 22 | 4.8*
Cn1c(-c2ccco2)n[nH]c1=S | 17 | 0 | -90 | 18 | 2 | 2 | . | .
CCOc1ccc2nc(NS(=O)(=O)c3ccc4c(c3)n(C)c(=O)n4C)sc2c1 | -3 | 0 | -16 | -2 | 44* | 1 | 26 | 8.3*
CCC(=O)Nc1cc(OC)c(NC(=S)Nc2ccccc2CC)cc1OC | . | 0 | . | . | 2 | . | . | .
CCc1cc(=O)n2[nH]c(C)c(-c3ccc(OC)cc3)c2n1 | 33 | 0 | 27 | -7 | 0 | -7 | . | .
Cc1oc(-c2ccccc2)cc1C(=O)Nc1cccc(/C=C\C(=O)O)c1 | 96* | 0 | -10 | -6 | 41* | -2 | 29 | 5.7*
COc1cc(/C=N/NC(=O)C(Cc2c[nH]c3ccccc23)NC(=O)OCC(C)C)cc([N+](=O)[O-])c1O (configuration not stated) | 12 | 0 | -12 | -8 | 57* | 4 | 69* | 25*
Cc1ccc(C(=O)Nc2ccccc2C(=O)O)cc1S(=O)(=O)NCc1ccccc1 | 5 | 0 | -6 | -5 | 64* | -3 | 50* | 17*
O=C(O)c1cc(NC(=S)NC(=O)C(c2ccccc2)c2ccccc2)ccc1Cl | 9 | 0 | 50 | -6 | 41* | -2 | 29 | 6.9*
CCc1nnc(NS(=O)(=O)c2ccc(NC(=S)NC(=O)c3ccc(F)cc3)cc2)s1 | 51 | 1 | -6 | 1 | 64* | 0 | 52* | 19*
COc1ccc(C(C)=O)cc1CSCC(=O)O | -2 | 0 | 42 | -17 | 3 | -6 | . | .
Cc1ccc(-c2noc(CCC(=O)NCc3ccc4c(c3)OCO4)n2)cc1 | . | 0 | 23 | -5 | -2 | -2 | . | .
O=C(NC1CCCCN(Cc2cccc(C(F)(F)F)c2)C1=O)c1cccc(F)c1 (configuration not stated) | . | . | . | . | 0 | . | . | .
CCc1ccc(OC(C)C(=O)Nc2ccc(S(=O)(=O)Nc3nccs3)cc2)cc1 (configuration not stated) | . | 0 | 11 | -4 | 52* | -1 | 39* | 14*
CCOC(=O)C1C(=O)CC(=O)C(C(=O)OCC)C1c1ccc(O)cc1 (configuration not stated) | . | 0 | . | . | 36* | . | 3 | 1
SMILES | ALR inh | aDG glyco act | PHOSPHO1 inh | A3G deaminase | rCAG RNA binder | APOBEC3A inh | rCAG binder conf | dCAG dye counter | others
COc1ccc(-c2nc(CN3CCC(C(=O)NCC4CCCO4)CC3)c(C)o2)cc1OC (configuration not stated) | -10 | 0 | 60 | -7 | -5 | -6 | . | .
Cc1ccccc1S(=O)(=O)N1[C@@H](c2ccc(F)cc2)C(C(=O)O)=CC[C@H]1c1ccc(Cl)cc1 | 5 | 0 | . | -9 | 58* | 3 | 72* | 33* | dCAG dye DR=i
CCc1c(O)nc(SCC(=O)Nc2nc3ccccc3s2)n(C2CCCCC2)c1=O | 92* | 0 | 27 | -6 | 40* | -3 | 48* | 15*
CCc1nnc(NC(=O)Nc2ccc(Cl)cc2)s1 | 1 | 0 | 29 | -4 | 39* | -3 | 9 | 12*
Cc1ccc(S(=O)(=O)/N=C2/NC(=O)/C(=C\c3ccco3)S2)cc1 | 11 | 0 | 26 | 10 | 69* | 19 | 43* | 11*
O=C(NC(Cc1ccccc1)C(=O)O)/C(=C\c1ccco1)NC(=O)c1ccc(Br)cc1 (configuration not stated) | -2 | 0 | 33 | -2 | 37* | 2 | 34 | 8.2*
O=C(Nc1sc2c(c1C(=O)O)CCCC2)c1ccc(Cl)cc1 | . | 0 | 15 | -2 | 69* | 0 | 50* | 14*
Cc1ccc(C(=O)NNC(=O)c2ccccc2)cc1S(=O)(=O)N1CCCCC1 | -9 | 0 | . | -5 | 3 | -2 | . | .
CCOc1ccc(NC(=NCc2ccc3c(c2)OCO3)SC2CC(=O)N(c3ccc(C(=O)O)cc3)C2=O)cc1 (configuration not stated) | 47 | 0 | -12 | -1 | 78* | 0 | 85* | 54*
COC(=O)[C@H]1C[C@@]2(C)c3ccccc3N(S(=O)(=O)c3ccccc3)[C@H]2N1C(=O)CNC1CCCCC1 | . | . | . | . | 2 | . | . | .
Cc1cccnc1Nc1nc(-c2ccc(O)c(O)c2)cs1 | 99* | 0 | 30 | -7 | 38* | -3 | 54* | 19*
CCN(CC)S(=O)(=O)c1ccc(NC(=O)CCNC(=O)c2ccco2)cc1 | -6 | 0 | -35 | 6 | 0 | 36 | . | .
